Laboratory results from ChEMBL document CHEMBL3433997, “St. Jude Leishmania screening dataset” (2016).

What was measured:
Assay type in all cases: functional
[1] = biological target: Solute carrier family 2, facilitated glucose transporter member 1 (Homo sapiens) (UniProt P11166); assay: ST_JUDE_LEISH: Cytotoxicity at 2uM final concentration against transgenic Leishmania Mexicana promastigotes LmGLUT1 that are glucose transport deficient and complemented with the human glucose transporter GLUT1. Activity is measured by DNA content using SYBR green in vitro
[2] = biological target: Hexose transporter 1 (Plasmodium falciparum) (UniProt O97467); assay: ST_JUDE_LEISH: Cytotoxicity at 2uM final concentration against transgenic Leishmania Mexicana promastigotes LmPfHT that are glucose transport deficient and complemented with the Plasmodium falciparum hexose transporter. Activity is measured by DNA content using SYBR green in vitro
[3] = biological target: Glucose transporter (Leishmania mexicana) (UniProt O61059); assay: ST_JUDE_LEISH: Cytotoxicity at 2uM final concentration against transgenic Leishmania Mexicana promastigotes LmGT2 that are glucose transport deficient and complemented with the L. Mexicana glucose transporter 2. Activity is measured by DNA content using SYBR green in vitro

Solute carrier family 2, facilitated glucose transporter member 1 (Homo sapiens), sequence (P11166 whole entry): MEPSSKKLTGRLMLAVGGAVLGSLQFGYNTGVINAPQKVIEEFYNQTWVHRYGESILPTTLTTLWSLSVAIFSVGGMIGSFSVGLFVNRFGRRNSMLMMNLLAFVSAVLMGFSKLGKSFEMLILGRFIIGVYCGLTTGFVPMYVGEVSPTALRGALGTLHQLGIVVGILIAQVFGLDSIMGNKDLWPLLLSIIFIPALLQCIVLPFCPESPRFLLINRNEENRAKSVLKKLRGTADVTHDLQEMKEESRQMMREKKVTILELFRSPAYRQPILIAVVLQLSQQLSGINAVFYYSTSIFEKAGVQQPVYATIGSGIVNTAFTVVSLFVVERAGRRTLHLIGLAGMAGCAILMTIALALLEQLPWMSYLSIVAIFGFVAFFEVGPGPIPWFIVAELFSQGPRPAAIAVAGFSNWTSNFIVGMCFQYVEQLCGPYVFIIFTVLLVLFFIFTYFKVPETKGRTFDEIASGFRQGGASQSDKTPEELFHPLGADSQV

| Structure (SMILES) | inhibition [1] [%] | inhibition [2] [%] | inhibition [3] [%] |
| --- | --- | --- | --- |
| Cc1cccc2nc(-c3ccc(-c4ccc(NC(=O)C5CCN(C)CC5)cc4)cc3)[nH]c12 | 3.08 | 5.28 | 1.38 |
| Cc1n[nH]c2cc(Nc3ccnc(Nc4ccc(CN5CCOCC5)cc4)n3)ccc12 | 12.7 | 9.89 | 14.2 |
| Cc1sc2ncnc(Sc3nc4ccccc4[nH]3)c2c1C | 5.47 | 8.07 | 3.58 |
| Cc1ccccc1C1CCN(C2CCC(NC(=O)/C=C/c3cccc(Cl)c3F)CC2)CC1 (stereo unspecified) | 3.45 | 1.79 | 1.85 |
| CCC[C@@H]([C@@H](CC(C)C)C(=O)N[C@@H](CCCCNC(=O)c1cccc(OC)c1)C(=O)Nc1nccs1)N(O)C=O | 8.94 | 10.2 | 5.1 |
| CC1CCCN(S(=O)(=O)c2cc(Br)cc3c2N(C(=O)C2CC2)CC3)C1 (stereo unspecified) | 2.64 | 2.33 | 1.02 |
| COc1cccc(Nc2nc(NCCO)c3ccccc3n2)c1 | 14.8 | 15 | 5.17 |
| Cc1ccc(Nc2nc(N/N=C/c3ccccc3[N+](=O)[O-])nc(Nc3ccc([N+](=O)[O-])cc3)n2)cc1C | 12.9 | 8.51 | 5.3 |
| O=C(COc1ccc(C(=O)c2ccccc2)cc1)Nc1nccs1 | 0.24 | 0.43 | -3.28 |
| O=C(Nc1cc(C(F)(F)F)cc(C(F)(F)F)c1)Nc1ccc(Cl)c(Cl)c1 | 0.47 | 1.04 | 1.22 |
| N#Cc1ccc(CN2CCCN(Cc3cccc(NC(=O)c4cc5ccccc5s4)c3)CC2)cc1 | -0.46 | -0.58 | -1.54 |
| O=C(Nc1cccc(Cl)c1)c1cnc(N2CCN(c3ccncc3)CC2)c(Cl)c1 | 23.4 | 42 | 12.7 |
| CC(=O)Nc1nc(C(=O)Nc2cccc(-c3cccc(-c4nc5cc(F)ccc5[nH]4)c3)c2)cs1 | 2.3 | 3.28 | 2.66 |
| C(=Cc1ccccc1)C=NN=c1cc[nH]c2ccccc12 | -0.05 | 1.5 | -2.14 |
| CC1(C)NC(N)=NC(=N)N1OCCCOc1ccc(N)cc1 | -1.98 | -0.16 | -1.26 |
| O=C(Nc1ccc(Oc2ccccc2)cc1)N(Cc1ccc(-c2ccc(CN3CCNCC3)cc2)cc1)C1CCN(Cc2ccccc2)CC1 | -1.93 | -1.14 | -0.33 |

| Structure (SMILES) | inhibition [1] [%] | inhibition [2] [%] | inhibition [3] [%] |
| --- | --- | --- | --- |
| CCn1ccc2c(N3CCCC3=O)cc(C(=O)N[C@@H](Cc3ccccc3)[C@H](O)CNC(C)(C)CCCC(C)C)cc21 | 0 | 0.39 | 0.34 |
| Cc1cccc(C(=O)Nc2ccnc(N3CCC(N(C)Cc4ccccc4)CC3)c2)c1 | -1.46 | -0.98 | -0.83 |
| O=C(/C=C/c1ccc(Cl)c(Cl)c1)NCCCCCN1CCC(c2c[nH]c3ccccc23)CC1 | 1.33 | 4.32 | 3.63 |
| CC(=O)c1ccc(N2C(=O)C3C(Cc4ccc(OC(C)(C)C)cc4)NC4(C(=O)N(Cc5ccc(C(C)(C)C)cc5)c5ccccc54)C3C2=O)cc1 (stereo unspecified) | 7.13 | 4.25 | 2.13 |
| Cn1nccc1C(=O)NCCNCc1cccc(-c2ccc(-c3nc4cc(C(F)(F)F)ccc4[nH]3)s2)c1 | 16.3 | 15.5 | 14.6 |
| O=C(Nc1cccnc1)c1cc(-c2cccnc2)nc2ccc(Cl)cc12 | 6.95 | 2.76 | 1.98 |
| CN1CCN(C(C(=O)NCc2cc(Cl)cc(Cl)c2)c2ccc(NC(=O)Nc3ccccc3)cc2)CC1 (stereo unspecified) | 2.24 | 1.94 | 1.21 |
| CNc1cc(-c2ccc3ccnc(N)c3c2)nc(N)n1 | -1.76 | 0.35 | -3.58 |
| COc1ccc2ccc(OC)c(CNCCCCCCNCc3c(OC)ccc4ccc(OC)cc34)c2c1 | 5.41 | 9.06 | 4.72 |
| N#Cc1cccc(C(=O)Nc2ccc(-c3cccc(CN4CCC(O)CC4)c3)cc2)c1 | 0.21 | 0.35 | -0.04 |
| Cc1ccc(CNC(=O)c2cc3c(=O)n4cccc(C)c4nc3n(CCN3CCOCC3)c2=N)cc1 | -0.35 | 1 | 1.48 |
| CCc1c(CCNCC/C=C/CCNCCc2ccc(OC)c(OC)c2CC)ccc(OC)c1OC | 0.84 | 1.33 | -1.26 |
| COc1ccc(-c2ccc(NC(=O)c3cccc(C#N)c3)cc2)cc1CN1CCNCC1 | 9.28 | 5.74 | 4.28 |
| Cc1cc(NCCc2ccccc2)nc(N/C(=N/CC(=O)OC(C)(C)C)Nc2ccc(C(F)(F)F)cc2)n1 | 4.08 | 0.44 | 2.34 |
| CCC(CSC1CCCCC1)N(C)CCN(C)C(CC)CSC1CCCCC1 (stereo unspecified) | 7.39 | 36.7 | 4.54 |
| NC1=NC(c2ccccc2)(c2ccccc2)C(=O)N1CCOc1ccccc1 | 1.06 | 0.96 | 2 |
